± gives the standard deviation of the averaged measurements.
Legend:
Experiment in all cases: cell proliferation (confluence) relative to DMSO control; higher = less growth inhibition
Conditions in all cases: 5 uM; 6 d
BT549 = system: BT549
How it was run: (§1)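 Triple-negative breast cancer cell lines were plated at 500 cells per well in 384-well plates. After the cells adhered, each epigenetic chemical probe, dissolved in DMSO, was added at a final 5 μM for 6 d. Confluency was imaged in an IncuCyte ZOOM (×10 objective, phase-contrast) and analysed with Incucyte 2016 software. Each plate held four replicate wells per compound plus DMSO wells, and confluence was normalised to DMSO control.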

CAL120 = system: CAL120
How it was run: as §1

HCC1143 = system: HCC1143
How it was run: as §1

HCC1395 = system: HCC1395
How it was run: as §1

HCC153 = system: HCC153
How it was run: as §1

HCC1806 = system: HCC1806
How it was run: as §1

HCC38 = system: HCC38
How it was run: as §1

HCC70 = system: HCC70
How it was run: as §1

Hs578-T = system: Hs578-T
How it was run: as §1

MB157 = system: MB157
How it was run: as §1

SUM149-PT = system: SUM149-PT
How it was run: as §1

SUM159-PT = system: SUM159-PT
How it was run: as §1

Row | Compound | cell proliferation (BT549) [%] | cell proliferation (CAL120) [%] | cell proliferation (HCC1143) [%] | cell proliferation (HCC1395) [%] | cell proliferation (HCC153) [%] | cell proliferation (HCC1806) [%] | cell proliferation (HCC38) [%] | cell proliferation (HCC70) [%] | cell proliferation (Hs578-T) [%] | cell proliferation (MB157) [%] | cell proliferation (SUM149-PT) [%] | cell proliferation (SUM159-PT) [%]
1 | COc1cc2c(NC3CCN(C(C)C)CC3)nc(C3CCCCC3)nc2cc1OCCCN1CCCC1 | 99.51 ± 0.12 | 81.6 ± 8.8 | 98.93 ± 0.9 | 99.3 ± 0.76 | 89 ± 4.7 | 99.53 ± 0.2 | 99.86 ± 0.072 | 98.64 ± 0.65 | 98.1 ± 1.1 | 67.8 ± 16 | 91.8 ± 8.8 | 99.996 ± 0.0018
2 | CCCOc1ccn2c(C(C)=O)cc(-c3ccccc3S(C)(=O)=O)c2c1 | 99.1 ± 0.35 | 99.03 ± 0.55 | 98.2 ± 1 | 99.968 ± 0.022 | 53 ± 5.5 | 81.9 ± 6.8 | 99.1 ± 0.59 | 92.2 ± 7.6 | 97.6 ± 0.9 | 76.8 ± 20 | 88.7 ± 8.8 | 99.983 ± 0.013
3 | CCN(C(=O)CO)[C@H]1CN(/C(=N\C#N)Nc2cccc(OC(F)F)c2)N=C1c1ccc(Cl)c(Cl)c1 | 99.63 ± 0.31 | 90.8 ± 2.4 | 99.11 ± 0.44 | 99.957 ± 0.033 | 82.4 ± 4.8 | 99.79 ± 0.11 | 99.79 ± 0.12 | 90.8 ± 8.2 | 98.67 ± 0.29 | 78.6 ± 8.9 | 75.9 ± 10 | 99.999 ± 0.002
4 | CCOC(=O)CCNc1cc(N2CCc3ccccc3CC2)nc(-c2ccccn2)n1 | 28.2 ± 3.8 | 22.3 ± 2.1 | 60.8 ± 4.6 | 40.6 ± 9.5 | 21.3 ± 3.7 | 27.9 ± 4.9 | 23.1 ± 5 | 66 ± 12 | 68.5 ± 11 | 33.6 ± 8.3 | 10.2 ± 3.8 | 94.72 ± 0.36
5 | CCCc1cc(C)n(C)c(=O)c1CN(C)C(=O)c1cc(-c2ccc(N3CCN(C(C)C)CC3)nc2)cc2c1cnn2C(C)C | 99.971 ± 0.015 | 93.4 ± 3.8 | 99.3 ± 0.59 | 99.983 ± 0.016 | 84.6 ± 3.8 | 99.889 ± 0.049 | 99.77 ± 0.13 | 97.3 ± 2.3 | 97.89 ± 0.81 | 87.5 ± 6.8 | 84.2 ± 10 | 99.997 ± 0.0012
6 | COc1cc(-c2cn(C)c(=O)c3cnccc23)c(OC)cc1CN(C)C | 99.729 ± 0.064 | 96.7 ± 2 | 96.9 ± 3.3 | 99.978 ± 0.01 | 55.9 ± 8.2 | 65.4 ± 6 | 99.64 ± 0.17 | 96.2 ± 2.6 | 98.52 ± 0.23 | 88.3 ± 10 | 74.4 ± 19 | 99.991 ± 0.0063
7 | CC(C)Oc1ccc(-c2c[nH]cc2CN(C)CCN)cc1 | 90.4 ± 3.7 | 99.34 ± 0.54 | 97.6 ± 0.99 | 99.982 ± 0.016 | 59.3 ± 2.6 | 80.7 ± 11 | 99.56 ± 0.26 | 94.5 ± 2.1 | 95.4 ± 1.7 | 93.7 ± 4.8 | 67.6 ± 13 | 99.843 ± 0.074
8 | Cc1cc(=O)n(C)c2cc(N3C(=O)CC[C@H](NS(=O)(=O)CC(C)C)[C@H]3c3ccc(Cl)cc3)ccc12 | 98.62 ± 0.82 | 98.85 ± 0.5 | 99.53 ± 0.27 | 99.99 ± 0.01 | 55.4 ± 11 | 81.7 ± 5.8 | 99.02 ± 0.89 | 85.8 ± 9.3 | 98.75 ± 0.26 | 71 ± 19 | 82.6 ± 16 | 99.951 ± 0.055

Source: the supplement of paper PMC9337992
